The compounds below were run against Serine/threonine-protein kinase PLK1 (Homo sapiens) (UniProt P53350). Conditions: at 10 µM.
Serine/threonine-protein kinase PLK1 (Homo sapiens), sequence (P53350 whole entry): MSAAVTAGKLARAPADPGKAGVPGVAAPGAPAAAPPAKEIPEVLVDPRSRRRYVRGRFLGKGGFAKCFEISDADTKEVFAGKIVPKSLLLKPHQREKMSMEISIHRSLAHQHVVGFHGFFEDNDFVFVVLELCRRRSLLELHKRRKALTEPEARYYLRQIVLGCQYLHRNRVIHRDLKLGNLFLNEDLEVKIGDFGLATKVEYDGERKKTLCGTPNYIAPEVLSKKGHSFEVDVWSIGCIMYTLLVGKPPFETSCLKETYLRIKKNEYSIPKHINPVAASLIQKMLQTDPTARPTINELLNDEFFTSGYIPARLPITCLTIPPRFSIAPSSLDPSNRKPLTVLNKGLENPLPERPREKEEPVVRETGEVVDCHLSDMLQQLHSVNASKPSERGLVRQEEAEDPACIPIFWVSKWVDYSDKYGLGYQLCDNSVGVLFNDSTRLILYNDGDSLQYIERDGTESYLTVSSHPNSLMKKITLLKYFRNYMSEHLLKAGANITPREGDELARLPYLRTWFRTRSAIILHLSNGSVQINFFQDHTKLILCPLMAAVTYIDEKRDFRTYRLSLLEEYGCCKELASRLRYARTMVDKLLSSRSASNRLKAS

SMILES	residual activity [%]
O=c1cc(N2CCOCC2)oc2c(-c3ccccc3)cccc12	12
O=C1Cc2c([nH]c3ccc([N+](=O)[O-])cc23)-c2ccccc2N1	100
Nc1n[nH]c2nc3ccccc3nc12	78
NC(=O)c1cccc(-c2cc(Nc3ccc(OC(F)(F)F)cc3)ncn2)c1	88
COc1ccc(COc2ccc(Cc3cnc(N)nc3N)cc2OC)cc1	71
N#C/C(=C\c1ccc(O)c(O)c1)C(=O)NCc1ccccc1	64
N#Cc1c(NC(=O)c2cccc3ccccc23)sc2c1CCCC2	78
COc1cc2c(cc1OC)-c1n[nH]c(Nc3cccc(F)c3)c1C2	61
Cc1cc(C)c(/C=C2\C(=O)Nc3ccccc32)[nH]1	76
O=C1NC(=O)C(c2cn(CCCn3ccnc3)c3ccccc23)=C1Nc1ccccc1	64
O=C(NC(NC(=S)Nc1ccc(F)c([N+](=O)[O-])c1)C(Cl)(Cl)Cl)C(c1ccccc1)c1ccccc1 (stereo not drawn)	98
O=C1C(Cl)=C(N2C(=O)CCC2=O)C(=O)c2ccccc21	85
CC(C)N(CCC(=O)c1ccc2ccccc2c1)Cc1ccccc1	64
CC(C)c1nn(-c2c(Cl)cccc2Cl)c2nc(Cc3ccc(OCCO)cc3)[nH]c(=O)c12	81
N#C/C(=C1/Nc2ccccc2S1)c1ccnc(NCCc2cccnc2)n1	74
COc1ccc(-c2cnc3c(-c4ccsc4)cnn3c2)cc1	71
CCCCc1c(-c2ccc(O)cc2)[nH]c2nccnc12	87
Fc1ccc(-c2nc3n(c2-c2ccncc2)CCS3)cc1	82
